Bioassay records as filed in PubChem BioAssay.
Only some compounds are listed: those with a hit (about 7.3% of all), similar ones and a draw of the others.
FMDV inh: antivirals against foot and mouth disease virus; FMDV antiviral cell-based qHTS; Potency, µM (top dose mostly 57.9 µM), for the others: at the highest dose activity change, negative = inhibition, most hits filed as inhibitors; 1.2% of 410,000 active; calls by dose curve; tested in HEK293T cells; note: read-out not given here; potency is the fitted concentration of half-maximal effect; nearly all actives have a fitted effect of over 45% in size
Vaccinia mCherry: vaccinia inhibition (mCherry reporter). Vaccinia virus mCherry reporter infection, fluorescence. Potency, µM (series often up to 36.5 µM), for the others: top-dose activity change, negative = inhibition, hits mostly inhibitors. 0.63% of 310,000 active. AID 720579; calls by dose curve; tested in A549 cells; note: potency is the fitted concentration of half-maximal effect; nearly all actives have a fitted effect of over 35% in size
HCMV inh: inhibitors of human cytomegalovirus; 4.5% of 410,000 active; HFF cells, HCMV-luciferase reporter, 72 h; hits give low values; activity change, negative = inhibition, % at 57.5 µM; AID 1259415; in the data active = activity change below about -60%; inconclusive = no clear call, values can overlap the other calls; inactive = above about -39%
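Steps: HFFs plated, 16 h 37C; compounds added; HCMV-luciferase added to MOI 1 PFU/cell; 72 h 37C; OneGlo reagent, 5 min room temperature; luminescence read, normalized to controls.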
Vaccinia Venus: vaccinia inhibition (Venus reporter). 0.46% of 330,000 active. Vaccinia virus Venus reporter expression, fluorescence. Potency, µM (series often up to 36.5 µM), without a hit: at the highest dose activity change, negative = inhibition, actives largely listed as inhibitors; calls by dose curve; tested in A549 cells; note: potency is the fitted concentration of half-maximal effect; nearly all actives have a fitted effect of over 30% in size
HCV inh: inhibitors of hepatitis C virus infection. Huh7.5.1 HCVcc-Cre infection, luciferase reporter, 44 h. Potency, µM (highest dose often 41.8 µM), inactives show at the top dose activity change, negative = inhibition, most hits filed as inhibitors. 3.4% of 340,000 active. AID 651820; active = well fitted inhibition curve with a large enough effect; inconclusive = small, poorly fitted or top-dose-only effect, or another doubt; inactive = no such curve, though single readings can be large or run the other way; note: potency is the fitted concentration of half-maximal effect
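A cell-based infection assay in which seeded cells (1,000 per well) receive test compound after 4 h, are inoculated with HCVcc-Cre at approximately 0.5 moi, and are incubated 44 h before luminescence detection.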
An asterisk follows results filed as active; i = inactive; ? = inconclusive; nt = no result shown; ! = a repeat was not active; [ ] = another dose, or the depositor's remark. % is set by controls: 0 for no effect and ±100 for the full control effect.

SMILES	FMDV inh	Vaccinia mCherry	HCMV inh	Vaccinia Venus	HCV inh
Cn1c(=O)n(C/C=C/c2ccccc2)c(=O)c2c1nc1n2CCN1c1ccccc1	-7%	-12%	49	-1%	nt
COc1ccc(-c2nn(-c3ccccc3)cc2/C=N/NC(=O)c2cccc(S(=O)(=O)Nc3ccccc3Cl)c2)cc1	15%	-13%	-101*	-28%	?
COC(=O)C1=C(c2ccc(F)cc2OCc2ccccc2)C[C@@H]2CC[C@H]1N2C(=O)NC1Cc2ccccc2C1	-18%	-14%	-8	?	11µM*
COc1cc(/C=C2/NC(=O)N(CC(=O)Nc3cccc(C)c3)C2=O)ccc1OCC(N)=O	-11%	-1%	-22	-8%	10µM*
COc1ccc(N/N=C/c2c(C(=O)O)ccc3ccccc23)cc1	5%	nt	-100*	nt	?
COc1ccccc1NC(=O)c1oc2ccccc2c1NC(=O)c1cccc(OC)c1OC	-7%	-29%	1	-21%	nt
O=C(N/N=C/c1cc(Br)ccc1O)C(=O)Nc1ccccc1OC(F)(F)C(F)F	-28%	nt	-105*	nt	?
CCOc1ccc(-n2nc(CO)c(C(=O)NCc3ccccn3)n2)cc1	8%	1%	10	3%	nt
COc1ccccc1/C=N/NC(=O)C(=O)Nc1ccccc1OC(F)(F)C(F)F	0%	-6%	?	14%	0%
Cc1cccc(OC(=O)c2nc(SCc3ccccc3F)ncc2Cl)c1	-18%	-16%	-26	-4%	nt
COc1ccc(O)c(CNn2c(-c3ccc(Br)cc3)nc3ccccc3c2=O)c1	?	-21%	-74*	-5%	-10%
CCOc1ccccc1N1CC(c2nc3ccccc3n2CCOc2ccccc2OC)CC1=O (configuration not stated)	-22%	?	-38	-15%	nt
C=CCc1cccc(/C=N/NC(=O)C(C)Nc2cccc(C)c2)c1O (configuration not stated)	-13%	?	-80*	-17%	?
CCN(CC)c1ccc(-c2nnc(SCC(=O)NCc3ccco3)n2C)cc1	nt	-18%	nt	-23%	nt
CC(C)Cn1c(SCC(=O)NC(=O)NC2CCCC2)nc2ccccc21	?	?	-39	-21%	11µM*
C=CC[n+]1c(-c2ccc(C)cc2)csc1Nc1ccc(NC(C)=O)cc1	?	nt	-88*	nt	-27%
Cc1ccc(NC(=O)Cc2nc(COC(=O)c3c(F)cccc3Cl)cs2)cc1	-23%	?	-17	-13%	8.9µM*
COc1cc(OC)cc(C(=O)NCC(=O)OCC(=O)N2c3ccccc3NC(=O)C2(C)C)c1	1%	i	-98*	-7%	19%
COc1cc2c(cc1NC(=S)Nc1ccccc1C)oc1ccccc12	25%	-21%	21	-12%	?
COc1ccc(-c2noc(CSc3nnc(C)n3-c3ccc(C)cc3)n2)cc1	-22%	-10%[7.34 µM]	-23	-10%[7.34 µM]	nt
CC[n+]1c(/C=C2/C=C(C)CC(C)C2)sc2ccccc21 (configuration not stated)	?	nt	-9	nt	3.5µM*
CCOC(=O)c1c(C)n(Cc2ccco2)c2ccc(OC)cc12	-10%	-7%	-8	-22%	13µM*
COC(=O)[C@H]1[C@@H](C)N(CCc2cc(OC)c(OC)c(OC)c2)C(=O)N[C@H]1c1ccccc1	-14%	-12%	-23	-19%	22µM*
COc1ccc(NC(=O)Cn2ccn(-c3ccc(F)c(F)c3)c(=O)c2=O)cc1Cl	-22%	3%	46	2%	nt
c1csc(CNc2ncnc3sccc23)c1	?	nt	-79*	nt	?
SMILES	FMDV inh	Vaccinia mCherry	HCMV inh	Vaccinia Venus	HCV inh
CC(C)(C)c1ccc(O)c(N=Cc2cccc([N+](=O)[O-])c2)c1	nt	i	nt	-10%	nt
CCOC(=O)C1CCCN(C(=S)Nc2ccc(F)cc2)C1 (configuration not stated)	20%	-1%	-29	0%	8%
OCCNc1c2c(nc3ccccc13)CCCC2	-22%	-12%	13	5%	-3%
COc1ccc(OCC2CN(Cc3ccccc3)S(=O)(=O)CCO2)cc1 (configuration not stated)	nt	nt	-1	nt	nt
O=[N+]([O-])c1ccc(Sc2nc3ccccc3[nH]2)c(Cl)c1	nt	nt	16	nt	nt
COc1cc(/C=C/C(=O)OCC(=O)N2c3ccccc3NC(=O)C2(C)C)cc(OC)c1OC	28µM*	nt	-3	nt	?
O=C(Nc1cccc(Cl)c1)c1ccc(NCCCN2CCOCC2)c([N+](=O)[O-])c1	?	-15%[1.46 µM]	?	?	10µM*
Nc1c(N(C(=O)Nc2ccc(Cl)c(Cl)c2)C2CCCC2)c(=O)[nH]c(=O)n1Cc1ccccc1	?	-23%	-12	-7%	11µM*
Cn1cc[n+](C)c1P(=S)(c1ccccc1)c1ccccc1	-10%	i	-10	-6%	8%
CSCCC(c1nnnn1C1CCCC1)N1CCC(n2c(=O)[nH]c3ccccc32)CC1 (configuration not stated)	-23%	16%	?	4%	nt
COC(=O)C1=C(c2ccc(F)cc2OCc2ccccc2)C[C@@H]2CC[C@H]1N2C(=O)N1CCCCC1	-15%	-13%	-14	?	?
CCC1CN(C(=O)NCc2ccccc2)c2cc(C)ccc2O1 (configuration not stated)	-3%	-3%	?	-4%	-10%
CCCN1CNc2c(c(=O)[nH]c(=S)n2CCc2ccc(C)c(C)c2)C1	nt	i	nt	-18%	nt
Cc1cc(C)nc(N2CCC(C(=O)NC3CCCCCC3)CC2)n1	7%	nt	33	nt	-8%
CC1(C)CC(=O)C(C(C2=C(O)CC(C)(C)CC2=O)c2ccc(Br)s2)C(=O)C1 (configuration not stated)	5.6µM*	-8%	-7	-11%	4%
CCN(CC)S(=O)(=O)c1cc(NC(=O)Cc2ccc(S(=O)(=O)N3CCOCC3)s2)ccc1Cl	32µM*	nt	-99*	nt	10µM*
C[N+]12CCC(CC1)C(=C(c1ccccc1)c1ccccc1)C2	-17%	?	?	?	?
COC(=O)c1ccccc1NC(=O)C1=CC(c2ccc(C)cc2)=NS(=O)(=O)N1C	-2%	-1%	-2	-10%	nt
O=C(N/N=C/c1cccnc1)C12CC3CC(CC(C3)C1)C2	-13%	i	56	-14%	14%
Nc1cc(Nc2ccccc2)c2nonc2c1[N+](=O)[O-]	-6%	nt	51	nt	4%
